TWEAK-Fn14 inh: inhibitors of TWEAK-Fn14 interaction signaling; TWEAK-stimulated Fn14 reporter cells, luciferase luminescence, 8 h; inhibition, % at 10 µM; hit rate 2% among 360,000; AID 1159606; in the data active means inhibition above about 50%
CF NFkB block: cystic fibrosis NF-kB activation inhibition; AID 588850; inhibition, % at 5 µM; KKLEB NF-kB-GFP reporter, PAF-induced, GFP fluorescence overnight; hit rate 0.86% among 360,000;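 active means at least 50% inhibition at 5 µM, scaled per plate between neutral and stimulator controls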;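 further: PAF is a Pseudomonas aeruginosa culture filtrate used as stimulus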
HIF-2a block: blocks HIF-2a reporter activity | 786-0 RCC cells HIF-2a reporter, luciferase luminescence, overnight | inhibition, % at 18.8 µM | hit rate 0.72% among 360,000 | AID 624352;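 active means inhibition of the luminescence signal of 40% or more relative to plate controls, in a single-dose primary screen at 18.75 µM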
Peg3 promoter: inhibitors of Peg3 promoter; HeLa PEG-Prom luciferase reporter, luminescence, overnight; inhibition, % at 20 µM; hit rate 1.7% among 360,000; AID 588405;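 active means inhibition of at least 50% at 20 µM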
TROY signal inh: inhibitors of TROY-dependent NF-kB signaling; Q293 LMP1-TROYcd NF-kB luciferase reporter, 4 h; inhibition, % at 10 µM; hit rate 0.98% among 360,000; AID 1347056;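 active means compounds whose plate-normalised and pattern-corrected inhibition of the luciferase reporter signal at the single screening dose is 50% or more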
KKLEB cytotox: counter-screen for CF NF-kB inhibitors: cytotoxicity. KKLEB CF airway cells viability, ATPlite luminescence, overnight; stronger effect = lower value; cells stimulated with P. aeruginosa culture filtrate. activity change (cytotoxicity), % at 5 µM. hit rate 0.36% among 360,000. AID 602141;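 active means corrected activity change at or below -50% at 5 µM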
Each line names hits and unclear results; the compound was inactive in the other large screens; ! = not active in a repeat. Compounds with a hit are over-represented: about 4% of the library has one in this group of screens.

Clc1ccc(CSc2nc3ccncc3[nH]2)cc1	KKLEB cytotox -59
CC1CN(Cc2cnc(Cl)s2)CC(C)O1 (stereo not given)	none
O=C(Nn1cnc2ccccc2c1=O)c1ccccc1Cl	none
CCN1CCN(Cc2ccc(NC(=O)c3cc(NC(=O)c4cc5cccc(OC)c5o4)cc(OC)c3)cc2C(F)(F)F)CC1	TWEAK-Fn14 inh 60.1!, CF NFkB block 55.3!, Peg3 promoter 104.4, KKLEB cytotox -53.2!
O=C1/C(=N\S(=O)(=O)c2cccs2)C([n+]2ccccc2)=C([O-])c2ccccc21	CF NFkB block 68, HIF-2a block 44, TROY signal inh 83
Cc1ccc(NC(=O)Cn2c(-c3ccc(F)cc3)cnc2SCC(=O)Nc2c(C)cccc2C)cc1	Peg3 promoter 76.5
CCN(CC)S(=O)(=O)c1cccc(NC(=O)c2ccccc2Br)c1	none
CC(OC(=O)/C=C/c1ccc2ccccc2n1)C(=O)Nc1ccc(S(N)(=O)=O)cc1 (stereo not given)	TWEAK-Fn14 inh 58
Cc1nnc(NC(=O)CSc2nc3ccccc3o2)s1	none
O=c1oc2ccccc2cc1-c1nc2c(s1)CCCC2	TWEAK-Fn14 inh 84, TROY signal inh 66
CCN(C(=O)COC(=O)Cc1cccc2ccccc12)C1CCS(=O)(=O)C1 (stereo not given)	none
CCOc1ccc(CN(C)CC(O)COC(c2ccc(OC)cc2)c2ccc(OC)cc2)cc1 (stereo not given)	Peg3 promoter 50.2
Cc1ccc2nc(-c3ccc(NC(=O)CSc4nccc(=O)[nH]4)cc3)sc2c1	TROY signal inh 51
CCOC(=O)N1CCN(S(=O)(=O)c2ccc(C(=O)NNc3nc4c(C)cccc4s3)cc2)CC1	none
COc1cc(-c2nc(-c3ccccn3)no2)cc(OC)c1OC	none
Cc1[nH]n(C(N)=S)c(=O)c1N=Nc1cccc([N+](=O)[O-])c1C	none
COc1ccc(N/N=C(\C#N)C(=N)N2CCCCC2)cc1	none
Cc1cc(F)ccc1C(O)c1ncc(-c2ccc(Cl)cc2)[nH]1 (stereo not given)	none
Cc1[nH]n(-c2ccc(Cl)cc2)c(=O)c1C=NC12CN3CN(CN(C3)C1)C2	none
CC(C)CCSc1nc(N)c(C#N)cc1C#N	CF NFkB block 51
O=[N+]([O-])c1ccc(CN2CCN(c3nc4ccccc4s3)CC2)cc1	none
COc1ccc2c3c(cccc13)C(=O)CC2	TWEAK-Fn14 inh 62.9
COC(=O)c1c(NC(=O)Cc2ccccc2)sc2c1CCN(C(C)C)C2	none
COc1ccccc1NC(=O)C(C)NS(=O)(=O)c1ccccc1 (stereo not given)	none (no result: TROY signal inh)
c1ccc(Cn2ncc3c(N4CCN(c5ccccc5)CC4)ncnc32)cc1	TWEAK-Fn14 inh 64, TROY signal inh 72
COc1ccccc1NC(=O)c1c(Nc2ccccc2C)sc(C(=O)Nc2cccc(Cl)c2)c1N	TWEAK-Fn14 inh 86
CCCN1CCC(=O)N([C@H](CSc2ccc(C)cc2)CC(C)C)CC1	TROY signal inh 61
Cc1ccc(N=Cc2ccc(N(C)C)cc2)cc1	none
COC(=O)c1c(C)oc2ccc(N(C(=O)c3ccncc3)S(=O)(=O)c3ccc4ccccc4c3)cc12	TWEAK-Fn14 inh 57, TROY signal inh 53
O=C(CCCn1c(=S)[nH]c2ccccc2c1=O)N1CCN(c2cccc(Cl)c2)CC1	TWEAK-Fn14 inh 51.5, TROY signal inh 52.3
CCCCNC(=S)NNC(=O)c1ccc2c(c1)OCO2	none
COC(=O)Cn1c(=NC(=O)C(C)C)sc2c(C)cc(C)cc21	none
Cc1nn(-c2ccccc2)c2sc(C(=O)O)cc12	none
CN(C(=O)c1ccco1)c1nc(-c2ccccc2)cs1	none
CCc1ccc(/C=C(\C)C(=O)c2c(C)cc(C)[nH]c2=O)cc1	none
CCOc1cccc(NC(=O)Cc2cccs2)c1	TWEAK-Fn14 inh 110 (no result: TROY signal inh)
COc1cc(/C=C/C(=O)Nc2ccc(OC)c(S(=O)(=O)N3CCOCC3)c2)ccc1OC(F)F	TROY signal inh 57
COc1ccc(C(=O)NCCn2cc(SCC(=O)N3CCOCC3)c3ccccc32)cc1	TROY signal inh 67
O=C1c2cccc3cccc(c23)C(=O)N1c1ccccn1	none
O=C(OCCCN=C1NS(=O)(=O)c2ccccc21)c1cccs1	none
CC(C)C(=O)NC(c1ccc([N+](=O)[O-])cc1)c1c(O)ccc2ccccc12 (stereo not given)	Peg3 promoter 51.8
COc1cc(CNC(=O)Nc2nc(C(N)Cc3ccc(Cl)cc3)cs2)cc(OC)c1OC (stereo not given)	Peg3 promoter 86.3
Cc1ccc(C(=O)Nc2ccc3c(c2)OCO3)cc1	TWEAK-Fn14 inh 53
COC(=O)c1cc(NC(=O)c2cc3ccccc3o2)cc(C(=O)OC)c1	none
CCOc1cc2[nH]c(=O)n(CCCN3CCN(c4ccc(OC)cc4)CC3)c(=O)c2cc1OCC	TWEAK-Fn14 inh 87.1
CCCCOc1ccc(CSC(=N)N)cc1Cl	Peg3 promoter 93
Clc1ccccc1-c1ncnc2ccc(Br)cc12	none
NC(Cc1ccc(C(F)(F)F)cc1)c1csc(Nc2nncc3ccccc23)n1 (stereo not given)	Peg3 promoter 94
Cc1ccc(CNC(=O)CN(C(=O)C2(C)CC(=O)N=C3C=CC=CN32)c2ccccc2F)cc1 (stereo not given)	none
CC(C)C(NC(=O)OCc1ccccc1)C(=O)O (stereo not given)	none
COc1ccc(C(=O)O/N=C(\N)c2ccc(OC)c(OC)c2)c(OC)c1	none
COc1cccc(NC(=O)c2ccc3c(c2)OCCO3)c1	TWEAK-Fn14 inh 57
O=C(Nc1ccc(N2CCOCC2)c(Cl)c1)c1cc(F)c(F)cc1Cl	none
COc1ccc(-c2coc3c(C(=O)NCc4ccc(F)c(F)c4)cccc23)c(C)c1	none
Cc1ccc(-c2nn3c(C)nnc3c3ccccc23)cc1S(=O)(=O)NC(C)c1ccccc1 (stereo not given)	TWEAK-Fn14 inh 58, KKLEB cytotox -63
Cc1noc(C)c1CSCC(=O)Nc1nc(-c2ccc(F)c(F)c2)cs1	TWEAK-Fn14 inh 77, TROY signal inh 72
O=C(NS(=O)(=O)c1ccccc1[N+](=O)[O-])c1ccccc1	none
Nc1[nH]c(C(=O)c2ccccc2)c(-c2ccncc2)c1C(=O)NCc1ccc(Cl)cc1	none (no result: CF NFkB block, Peg3 promoter, KKLEB cytotox)
Cc1ccc(C)c(NC(=O)C(C)N2C(=O)c3ccccc3C2=O)c1 (stereo not given)	none
Cc1ccc(N2C(=O)C3C4C=CC(CC4)C3C2=O)cc1[N+](=O)[O-] (stereo not given)	none
CCOC(=O)[C@H]1[C@H]2COc3ccc(Br)cc3[C@@H]2N2C(=O)N(c3ccccc3)C(=O)[C@@]12C	none
CC(=O)Oc1ccc2ccccc2c1C(NC(=O)Cc1ccccc1)c1ccc(Cl)cc1 (stereo not given)	TWEAK-Fn14 inh 54.7
N#Cc1c(NC(=O)/C=C/c2ccco2)sc2c1CCCC2	CF NFkB block 62.5, KKLEB cytotox -51.7

Assay outcomes deposited in PubChem by Sanford-Burnham Center for Chemical Genomics.
